{"source": "the supplement of paper PMC10681739", "data": [{"molecular_target": "T1, ETS1 (UniProt P14921)", "T1 sequence": "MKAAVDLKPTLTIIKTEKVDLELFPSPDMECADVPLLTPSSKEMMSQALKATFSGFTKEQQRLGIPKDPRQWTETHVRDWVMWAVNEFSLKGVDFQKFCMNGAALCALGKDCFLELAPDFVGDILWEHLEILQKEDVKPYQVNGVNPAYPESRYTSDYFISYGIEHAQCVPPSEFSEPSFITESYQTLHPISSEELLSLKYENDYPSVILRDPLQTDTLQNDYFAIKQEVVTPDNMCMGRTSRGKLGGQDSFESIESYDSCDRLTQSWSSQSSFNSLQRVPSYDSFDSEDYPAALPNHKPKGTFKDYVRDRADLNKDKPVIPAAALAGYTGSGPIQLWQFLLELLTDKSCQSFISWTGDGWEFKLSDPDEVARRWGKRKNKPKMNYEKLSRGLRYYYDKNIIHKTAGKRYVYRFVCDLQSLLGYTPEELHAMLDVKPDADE", "experiment": "TF binding intensity (PBM fluorescence), negative control probe (arbitrary fluorescence units); higher = stronger binding", "experimental": "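gcPBM negative-control 36-bp genomic probes lacking TF binding sites. Each was incubated with recombinant human ETS1 or RUNX1 alone and detected by antibody fluorescence. Values are medians over replicate spots (4 spots for the ETS1-RUNX1 arrays, 3 for the ETS1-ETS1 array). The probes sit in constant array flanks that are not printed.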", "values": [{"sequence": "CCCCTCCAGACTCCCCTGACCCAGGGTGGAGGACAT (protein concentration 10 nM)", "TF binding intensity": 161}, {"sequence": "AGAGGCATGAAAACAAATGAGACTAGGATGAGTTGG (protein concentration 10 nM)", "TF binding intensity": 131}, {"sequence": "TATTTCACGCAAATAAGCAGTGACTGAGGACACAGT (protein concentration 10 nM)", "TF binding intensity": 117}, {"sequence": "AATCCAATGGGGTTTCTGTGTAATTAATAACATCTA (protein concentration 10 nM)", "TF binding intensity": 120}, {"sequence": "TTCAAAGCACATTCACCCACATGATCCTATTGATCT (protein concentration 1 nM)", "TF binding intensity": 468}, {"sequence": "CCTGAGGCCTGCCCCAGTCACCTGTATTTACCCTGC (protein concentration 10 nM)", "TF binding intensity": 122}, {"sequence": "TTGTGTTCTTATCAAATTATTAAGATTTTAGGTGAG (protein concentration 10 nM)", "TF binding intensity": 133}, {"sequence": "ACGAAAGTAAACAGTACTAGGTGCAGGGGCTTTAAT (protein concentration 10 nM)", "TF binding intensity": 117}, {"sequence": "CCACGCTTTGCCAGCACTTTCCCCTGCCTCGTCTGT (protein concentration 10 nM)", "TF binding intensity": 119}, {"sequence": "CCATCGATGAAAAGGCTGCTATCTCTCGCTGATGGG (protein concentration 10 nM)", "TF binding intensity": 139}, {"sequence": "GAAATCACGGGACCCCGAGCGGTTGGAGATCTGCCA (protein concentration 10 nM)", "TF binding intensity": 91.7}, {"sequence": "TTGTTACACTCCACGCTTTAGCTATTTGTTGCTACT (protein concentration 10 nM)", "TF binding intensity": 120}, {"sequence": "ATGGCCAGTTCACAGTGAGCCAAAGTCCTCCTCACA (protein concentration 10 nM)", "TF binding intensity": 94.5}, {"sequence": "AATGAATCTGCATGAATAAAAGGGTCAACACAGCAG (protein concentration 10 nM)", "TF binding intensity": 147}, {"sequence": "GCCCATCATTGGAGTCCCTTGGGGGTATCTGGAGCA (protein concentration 10 nM)", "TF binding intensity": 161}, {"sequence": "TGGACTAACTCCATTGCCTTTGTATACATTGGTTTC (protein concentration 10 nM)", "TF binding intensity": 102}, {"sequence": "ACCCTGAGCCCTCTCCCGCTCCCTGGGTCTCAGCCT (protein concentration 10 nM)", "TF binding intensity": 98.1}, {"sequence": "ATATATAGTAACCACATGATTAATAATAATAATGCA (protein concentration 10 nM)", "TF binding intensity": 119}, {"sequence": "AACTGTGACGTTACATTGCAAGGGCATGAATACAGG (protein concentration 10 nM)", "TF binding intensity": 131}, {"sequence": "CATCCCTCTGCCAGATGGAATTTGGAGATAAACCTC (protein concentration 10 nM)", "TF binding intensity": 130}, {"sequence": "GAAAACACTAGCGTGACCTCAACAACTAAGATTAAA (protein concentration 1 nM)", "TF binding intensity": 490}, {"sequence": "TAGTTAAGACCTCTTAAGTCATAATAATATTGCCTA (protein concentration 10 nM)", "TF binding intensity": 102}, {"sequence": "AACTTGAAGTCACCACATGAAAGGTTCCAATGCAGC (protein concentration 10 nM)", "TF binding intensity": 121}, {"sequence": "GAAAGAGGCACATGGTGCCTCACAGCCTCCTCCCAG (protein concentration 10 nM)", "TF binding intensity": 128}, {"sequence": "TAGGGAATGGTGAGCTGTGGTTTGTGGCTTCATGGA (protein concentration 1 nM)", "TF binding intensity": 443}, {"sequence": "CACACCCGCCTGTTACCCACATGCACAAGCAGTCTG (protein concentration 1 nM)", "TF binding intensity": 449}, {"sequence": "ACCTGGGTCTCTGACAGACACCCCAAACTTCAGTTC (protein concentration 10 nM)", "TF binding intensity": 102}, {"sequence": "TACTGGGGAGTGAAAAGGACACATCTATCCTTATAT (protein concentration 10 nM)", "TF binding intensity": 103}, {"sequence": "CTGGGGTGGCGCCAGCCTTATTATGACTAACCATGA (protein concentration 10 nM)", "TF binding intensity": 105}, {"sequence": "CCACCGAGTGTTCTCGTTGCTCCACCGTAGCATCAG (protein concentration 10 nM)", "TF binding intensity": 124}, {"sequence": "GATAGACATATAAAAACCACAAAAATCAAAACTGCA (protein concentration 1 nM)", "TF binding intensity": 485}, {"sequence": "CTTCAAAGGCCCCGCATTAGCTGGGGTCGATCCAGA (protein concentration 10 nM)", "TF binding intensity": 154}, {"sequence": "ATAAAGTACATTAATTCATTCATCCAGCAAGAGTGT (protein concentration 10 nM)", "TF binding intensity": 122}, {"sequence": "GTTGTTATGCAAGGTTGTGGTTTTTGCAGTCTTTTG (protein concentration 1 nM)", "TF binding intensity": 498}, {"sequence": "GATGCTTTTGTCCCACTAGGGCTCGTGCCTTAGTGA (protein concentration 10 nM)", "TF binding intensity": 112}, {"sequence": "GGGGGTATAGGGGAGCAGTCCCATGTAGTAGTAGAA (protein concentration 10 nM)", "TF binding intensity": 172}, {"sequence": "AGTCTAGTTTTGCTCTTTAAAATCACCATCTGTATC (protein concentration 10 nM)", "TF binding intensity": 138}, {"sequence": "ACCTCATCGAAAGTCTCTCTGGAGGCTGAGTTTGTC (protein concentration 10 nM)", "TF binding intensity": 123}, {"sequence": "GAGCCCTTCTGGCCTCCCTGTATAAGTCCAGACTGA (protein concentration 10 nM)", "TF binding intensity": 96.9}, {"sequence": "AACACTCAGTGTATTTTAATAAACAACATTTTTTAA (protein concentration 10 nM)", "TF binding intensity": 96.6}]}]}
